Measurements reported in PubChem BioAssay.
Values joined by “and” are separate entries in the source; they are usually repeats but may differ in a detail not shown here. Identical values can stand only once. Active and inactive are the calls of the source. No stated cut-off is given here; in the data, active means parasite load remaining mostly below about 12% (no sharp cut-off); inactive means mostly above about 10%. Numbered stars: 1 amine (or outer) side, 2 acyl side, 3 side chain; on linkers, the order of the positions; unused ones are H or OH. Bridge positions count the residues as written; N and C are the ends. Square brackets hold non-standard residues; d marks the D form. Peptide text beside a SMILES is read from it. * marks the point of attachment. Heptanoyl(6-Me) = CC(C)CCCCC(=O)*; X3 = CC(C)C(CN[*:1])C(=O)[*:2]; Dab = NCC[CH](N)C(=O)O

Assay: P. berghei load reduction in hepatocytes – cell-based, HepG2, luciferase luminescence, HepG2 viability, primary screen (AID 624349);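 further: 100% = mean of DMSO negative control wells on the same plate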
Settings: P. berghei liver stage in HepG2, luciferase luminescence, concentration not given here; parasite load remaining: stronger effect = lower value; viability: measured here: HepG2 viability without parasites

CCOC(=O)c1c(C)[nH]c(/C=C2\C(=O)Nc3ccccc32)c1C
parasite load remaining: 39.2% (inactive)
viability: 69.8%

COc1ccc(S(=O)(=O)Nc2ccccc2CN(C)C/C=C/c2ccc(Cl)cc2)cc1
parasite load remaining: 36.4% (inactive)
viability: 93.6%

CCCCc1c(-c2ccc(OC)cc2)[nH]c2nccnc12
parasite load remaining: 34.8% (inactive)
viability: 106%

COc1cc2ncnc(N3CCN(C(=O)Nc4ccc(Oc5ccccc5)cc4)CC3)c2cc1OC
parasite load remaining: 27.2% (inactive)
viability: 89.5%

CC(C)n1cnc2c(NCc3ccccc3O)nc(NCCCO)nc21
parasite load remaining: 37.8% (inactive)
viability: 118%

CC(C)CCCCC(=O)NC(CCN)C(=O)NC(C(=O)NC(CCN)C(=O)NC1CCNC(=O)C(C(C)O)NC(=O)C(CCN)NC(=O)C(CCN)NC(=O)C(C(C)C)CNC(=O)C(CC(C)C)NC(=O)C(CCN)NC1=O)C(C)O (stereo not given) ({Heptanoyl(6-Me)}-[Dab]T[Dab][Dab][Dab]L[X3][Dab][Dab]T; lactam 4-C; configuration not given here)
parasite load remaining: 68.1% (inactive)
viability: 75.2%

Ic1cccc(CSc2nnc(-c3ccncc3)o2)c1
parasite load remaining: 20.8% (inactive)
viability: 98.7%

CCc1[nH]c(-c2ccc(OC)cc2)nc1-c1ccncc1
parasite load remaining: 30.1% (inactive)
viability: 82.4%

Cn1nc2c3c(cccc31)C(=O)c1ccccc1-2
parasite load remaining: 28.1% (inactive)
viability: 83.8%

CCCOc1ccc(/C=C2\SC(=O)NC2=O)cc1
parasite load remaining: 54.3% (inactive)
viability: 111%

O=Nc1c(-c2c(O)[nH]c3ccc(I)cc23)[nH]c2ccccc12
parasite load remaining: 33.7% (inactive)
viability: 156%

COc1ccc(-c2cnc3c(-c4ccsc4)cnn3c2)cc1
parasite load remaining: 16.9% (inactive)
viability: 67.4%

O=C(Nc1ccc(-c2cn[nH]c2)cc1)C1COc2ccccc2O1 (stereo not given)
parasite load remaining: 48.6% (inactive)
viability: 62.7%

CCCCCCOC(=O)[C@]1(O)C[C@@H]2O[C@@]1(C)n1c3ccccc3c3c4c(c5c6ccccc6n2c5c31)C(=O)NC4
parasite load remaining: 55.7% (inactive)
viability: 93.7%

O=c1[nH]c(O)c2c1c1c3ccccc3nc1n1cncc21
parasite load remaining: 34.3% (inactive)
viability: 93.6%

O=C1c2ccccc2-c2nc3nnnn3nc21
parasite load remaining: -1.07% (inactive)
viability: 0.01%

Cc1ncc2ccccc2c1C#N
parasite load remaining: 44.1% (inactive)
viability: 86.2%

CCOc1nc(NC(=O)Cc2cc(OC)ccc2OC)cc(N)c1C#N
parasite load remaining: 37.8% (inactive)
viability: 72.7%

Cn1c(O)c(-c2[nH]c3ccccc3c2N=O)c2ccc(Br)cc21
parasite load remaining: 27.7% (inactive)
viability: 171%

COc1cc2ncnc(Nc3ccc(NC(=O)c4ccccc4)cc3)c2cc1OC
parasite load remaining: 41.1% (inactive)
viability: 100%

Cn1cc(/C=C2\C(=O)Nc3ccc(S(N)(=O)=O)cc32)c2ccccc21
parasite load remaining: 59.7% (inactive)
viability: 106%

CC#CC(=O)Nc1cc2c(Nc3ccc(F)c(Cl)c3)ncnc2cn1
parasite load remaining: 50.6% (inactive)
viability: 159%

N=c1ccn2c(n1)O[C@@H]1C2O[C@H](CO)[C@H]1O (stereo not given in full)
parasite load remaining: 234% (inactive)
viability: 85%

Cn1sc(=O)n(Cc2ccccc2)c1=O
parasite load remaining: 33% (inactive)
viability: 94.4%

Nc1c(O)cccc1C(=O)CC(N)C(=O)O (stereo not given)
parasite load remaining: 62.4% (inactive)
viability: 73.1%

NC(=O)Nc1cc(-c2ccccc2)sc1C(N)=O
parasite load remaining: 74.4% (inactive)
viability: 163%

Nc1ncnc2c1cnn2-c1ccccc1
parasite load remaining: 72% (inactive)
viability: 108%

O=C1Nc2ccc(Cl)cc2/C1=C/c1cc(Cl)c(O)c(Cl)c1
parasite load remaining: 28.5% (inactive)
viability: 82.4%

COc1cc2ncnc(Nc3ccc(OCc4ccccc4)cc3)c2cc1OC
parasite load remaining: 51.2% (inactive)
viability: 119%

CCCCn1c2ccc(O)cc2c2c3c(c(-c4ccccc4Cl)cc21)C(=O)NC3=O
parasite load remaining: 56.2% (inactive)
viability: 74.7%

c1ccc(-c2cnc(Nc3ccc(OCCN4CCCC4)cc3)s2)cc1
parasite load remaining: 46.3% (inactive)
viability: 100%

O=C(Nc1ccc(Cl)cc1)c1ccccc1NCc1ccncc1
parasite load remaining: 39.8% (inactive)
viability: 69%

CC(C)(C)c1ccc(S(=O)(=O)Nc2ccc(-n3ccnc3)cc2)cc1
parasite load remaining: 37.4% (inactive)
viability: 67.1%

Cc1nc(N)sc1-c1ccnc(Nc2cccc([N+](=O)[O-])c2)n1
parasite load remaining: 60.6% (inactive)
viability: 87.6%

O=C1C(Cl)=C(N2C(=O)CCC2=O)C(=O)c2ccccc21
parasite load remaining: 34.2% (inactive)
viability: 76.3%

O=C1NC(=NCc2cccs2)S/C1=C\c1ccc2ncccc2c1
parasite load remaining: 27.7% (inactive)
viability: 96.3%

CN(C)c1ccc(/C=C2/C(=O)Nc3ccccc32)cc1
parasite load remaining: 34.8% (inactive)
viability: 126%

CO[C@H]1C[C@@H]2CC[C@@H](C)[C@@](O)(O2)C(=O)C(=O)N2CCCC[C@H]2C(=O)O[C@H](C(C)C[C@H]2CC[C@@H](O)[C@H](OC)C2)CC(=O)[C@H](C)/C=C(\C)[C@@H](O)[C@@H](OC)C(=O)[C@H](C)C[C@H](C)/C=C/C=C/C=C/1C (stereo not given in full)
parasite load remaining: 45.4% (inactive)
viability: 63.2%

O=C1Nc2ccccc2/C1=C\c1c(Cl)[nH]c2ccccc12
parasite load remaining: 35% (inactive)
viability: 118%

O=C(c1ccccc1)c1ccc(N2CCOCC2)cc1O
parasite load remaining: 40.6% (inactive)
viability: 74.9%

Nc1n[nH]c(N)c1N=Nc1ccc(O)cc1
parasite load remaining: 23.7% (inactive)
viability: 93.1%

CC[C@H](CO)Nc1nc(NCc2ccccc2O)c2ncn(C(C)C)c2n1
parasite load remaining: 34.4% (inactive)
viability: 146%

O=C(Nc1cccc(Nc2cc(Nc3cccc(C(F)(F)F)c3)ncn2)c1)C1CC1
parasite load remaining: 48.9% (inactive)
viability: 163%

Cn1cnc2cc3c(Nc4cccc(Br)c4)ncnc3cc21
parasite load remaining: 14.5% (inactive)
viability: 165%

N#CCCc1ccc2c(c1)-c1[nH]c3ccc([N+](=O)[O-])cc3c1CC(=O)N2
parasite load remaining: 64.4% (inactive)
viability: 120%

NCCCn1cc(C2=C(c3c[nH]c4ccccc34)C(=O)NC2=O)c2ccccc21
parasite load remaining: 53.3% (inactive)
viability: 148%

O=C(O)Cc1c2ccccc2n2c1[nH]c(=O)c1ccccc12
parasite load remaining: 35.1% (inactive)
viability: 170%

COC1C=CC23c4cc5c(cc4CN(C[C@H]2O)[C@@H]3C1)OCO5 (stereo not given in full)
parasite load remaining: 2.19% (inactive)
viability: 98.9%

COC1=C[C@]23CCCN2CCc2cc4c(cc2[C@]3(C)C1OC(=O)[C@@](O)(CCCC(C)(C)O)CC(=O)O)OCO4 (stereo not given in full)
parasite load remaining: -0.16% (inactive)
viability: 37.5%

c1ccc2c(-c3ccncc3)c[nH]c2c1
parasite load remaining: 30.9% (inactive)
viability: 66.5%

O=C1NC(=O)C(c2cn(CCCO)c3ncccc23)=C1c1cnccn1
parasite load remaining: 39.6% (inactive)
viability: 97.4%

CC(=O)c1ccc(N2CCOCC2)cc1O
parasite load remaining: 38.3% (inactive)
viability: 110%

COc1ccc2c(c1)c1c3c(c4c5ccccc5n(C)c4c1n2CC(O)CN(C)C)C(=O)NC3=O (stereo not given)
parasite load remaining: 65.8% (inactive)
viability: 144%

CC(C)n1cnc2c(NCc3ccccc3)nc(NCCCO)nc21
parasite load remaining: 34.6% (inactive)
viability: 118%

CC[n+]1c(/C=C/N(C)c2ccccc2)n(-c2ccccc2)c2ccc(-c3nc4ccccc4s3)cc21
parasite load remaining: 33.2% (inactive)
viability: 152%

O=c1c(O)c(-c2ccc(O)c(O)c2)oc2cc(O)c(O)c(O)c12
parasite load remaining: 32.1% (inactive)
viability: 88.8%

NCCNc1ncc(C(N)=O)c(Nc2cccc(C(F)(F)F)c2)n1
parasite load remaining: 37.1% (inactive)
viability: 76.9%

O=C(Nc1ccncc1)Nc1c(Cl)cc(Cl)cc1Cl
parasite load remaining: 41.9% (inactive)
viability: 65.2%

O=C(Nc1cccc(Nc2nccc(Nc3cccc(C(F)(F)F)c3)n2)c1)C1CC1
parasite load remaining: 36.9% (inactive) and 34.4% (inactive)
viability: 99.7% and 89.6%

CC(C)C(CO)Nc1nc(Nc2cccc(Cl)c2)c2ncn(C(C)C)c2n1 (stereo not given)
parasite load remaining: 30.5% (inactive)
viability: 63.2%
